# Only a selection was taken, and the strongest signals are over-represented in it overall.
# B1: OS9 (Arabidopsis thaliana) (protein)
# chain: MRGSHHHHHHGMASMTGGQQMGRDLYDDDDKSRLQIFPAHLVGTFSRNNREPKYKIEFLPEDSPFHPGDNLESMVMLDKHGNRFLCYLPKEEKATSGWTSSQQNISTVMMETQQLVKLKTPDELLQPLSEKCLFRQEGWWSYEFCHQKYVRQLHVEDENKIVQEFFLGTFDPEATAAFNQTVSDASTDASQRYHSHVYTNGTTCDLTGSPREVEVRFVCAETRAMVTSITELSTCKYALTVQCPTLCKHPLFQLEKPVSHTIHCNAIPVEEDATRNKEEQAVDESPKMIADS
# Experiments:
# Test in all cases: glycan array binding signal (z-score within array); higher = stronger binding
# Details in all cases: glycan notation: IUPAC condensed, linker removed
# Fuc(a1-2)Gal(b1-3)GlcNAc = target: Fuc(a1-2)Gal(b1-3)GlcNAc
# Outline: (§1)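 The Consortium for Functional Glycomics database supplied 3228 glycan arrays, of which those lacking an available protein sequence were dropped. The binding signal, a within-array Z-score, was averaged across arrays of the same protein sequence and across linkers. Negative scores can be read as non-binding.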
# [1] = target: Fuc(a1-2)Gal(b1-3)GlcNAc(b1-3)[Gal(b1-4)GlcNAc(b1-6)]Gal(b1-4)Glc
# Outline: as §1
# [2] = target: Fuc(a1-2)Gal(b1-4)[Fuc(a1-3)]GlcNAc(b1-2)Man(a1-3)[Fuc(a1-2)Gal(b1-4)[Fuc(a1-3)]GlcNAc(b1-2)Man(a1-6)]Man(b1-4)GlcNAc(b1-4)[Fuc(a1-6)]GlcNAc
# Outline: as §1
# [3] = target: Fuc(a1-2)Gal(b1-4)[Fuc(a1-3)]GlcNAc(b1-3)Gal(b1-4)[Fuc(a1-3)]GlcNAc(b1-3)Gal(b1-4)[Fuc(a1-3)]GlcNAc
# Outline: as §1
# [4] = target: Fuc(a1-2)[Gal(a1-3)]Gal(b1-4)GlcNAc(b1-2)Man(a1-3)[Fuc(a1-2)[Gal(a1-3)]Gal(b1-4)GlcNAc(b1-2)Man(a1-6)]Man(b1-4)GlcNAc(b1-4)GlcNAc
# Outline: as §1
# [5] = target: Fuc(a1-2)[Gal(a1-3)]Gal(b1-4)GlcNAc(b1-6)GalNAc
# Outline: as §1
# [6] = target: Fuc(a1-2)[GalNAc(a1-3)]Gal(b1-4)GlcNAc
# Outline: as §1
# [7] = target: Fuc(a1-3)[Gal(b1-4)]GlcNAc(b1-3)Gal(b1-4)[Fuc(a1-3)]GlcNAc(b1-3)Gal(b1-4)[Fuc(a1-3)]GlcNAc
# Outline: as §1
# [8] = target: Fuc(a1-3)[Gal(b1-4)]GlcNAc6S
# Outline: as §1
# [9] = target: Fuc(a1-3)[Gal3S(b1-4)]GlcNAc
# Outline: as §1
# [10] = target: Fuc(a1-3)[Gal3S(b1-4)]GlcNAc6S
# Outline: as §1
# [11] = target: Fuc(a1-3)[GalNAc(b1-4)]GlcNAc
# Outline: as §1
# Gal(a1-3)Gal(b1-4)GlcNAc = target: Gal(a1-3)Gal(b1-4)GlcNAc
# Outline: as §1
# [12] = target: Gal(a1-3)Gal(b1-4)GlcNAc(b1-6)GalNAc
# Outline: as §1
# Gal(a1-4)Gal(b1-4)Glc = target: Gal(a1-4)Gal(b1-4)Glc
# Outline: as §1
# Gal(b1-3)GalNAc = target: Gal(b1-3)GalNAc
# Outline: as §1
# Gal(b1-3)GalNAc(b1-3)Gal = target: Gal(b1-3)GalNAc(b1-3)Gal
# Outline: as §1
# [13] = target: Gal(b1-3)GlcNAc(a1-3)Gal(b1-4)GlcNAc
# Outline: as §1
# [14] = target: Gal(b1-3)GlcNAc(b1-2)Man(a1-3)[Gal(b1-3)GlcNAc(b1-2)Man(a1-6)]Man(b1-4)GlcNAc(b1-4)[Fuc(a1-6)]GlcNAc
# Outline: as §1
# [15] = target: Gal(b1-3)GlcNAc(b1-3)Gal(b1-4)GlcNAc(b1-3)Gal(b1-4)GlcNAc(b1-2)[Gal(b1-3)GlcNAc(b1-3)Gal(b1-4)GlcNAc(b1-3)Gal(b1-4)GlcNAc(b1-6)]Man(a1-6)[Gal(b1-3)GlcNAc(b1-3)Gal(b1-4)GlcNAc(b1-3)Gal(b1-4)GlcNAc(b1-2)Man(a1-3)]Man(b1-4)GlcNAc(b1-4)[Fuc(a1-6)]GlcNAc
# Outline: as §1
# [16] = target: Gal(b1-3)GlcNAc(b1-6)[Gal(b1-3)]GalNAc
# Outline: as §1
# [17] = target: Gal(b1-3)[Fuc(a1-4)]GlcNAc(b1-2)Man(a1-3)[Gal(b1-3)[Fuc(a1-4)]GlcNAc(b1-2)Man(a1-6)]Man(b1-4)GlcNAc(b1-4)[Fuc(a1-6)]GlcNAc
# Outline: as §1
# [18] = target: Gal(b1-4)GlcNAc(b1-2)[Gal(b1-4)GlcNAc(b1-6)]Man(a1-6)[GlcNAc(b1-4)][Gal(b1-4)GlcNAc(b1-2)Man(a1-3)]Man(b1-4)GlcNAc(b1-4)GlcNAc
# Outline: as §1
# [19] = target: Gal(b1-4)GlcNAc(b1-3)Gal(b1-4)GlcNAc(b1-3)Gal(b1-4)GlcNAc(b1-3)Gal(b1-4)GlcNAc(b1-3)Gal(b1-4)GlcNAc(b1-3)Gal(b1-4)GlcNAc(b1-2)Man(a1-3)[Gal(b1-4)GlcNAc(b1-3)Gal(b1-4)GlcNAc(b1-3)Gal(b1-4)GlcNAc(b1-3)Gal(b1-4)GlcNAc(b1-3)Gal(b1-4)GlcNAc(b1-3)Gal(b1-4)GlcNAc(b1-2)Man(a1-6)]Man(b1-4)GlcNAc(b1-4)GlcNAc
# Outline: as §1
# [20] = target: Gal(b1-4)GlcNAc(b1-3)[Gal(b1-4)GlcNAc(b1-6)]Gal(b1-4)GlcNAc
# Outline: as §1
# Gal3S(b1-4)Glc6S = target: Gal3S(b1-4)Glc6S
# Outline: as §1
# GalNAc(a1-3)Gal = target: GalNAc(a1-3)Gal
# Outline: as §1
# GalNAc(b1-3)GalNAc = target: GalNAc(b1-3)GalNAc
# Outline: as §1
# GalNAc(b1-4)Gal(b1-4)Glc = target: GalNAc(b1-4)Gal(b1-4)Glc
# Outline: as §1
# [21] = target: GalNAc(b1-4)GlcNAc(b1-2)Man
# Outline: as §1
# Glc(a1-4)Glc = target: Glc(a1-4)Glc
# Outline: as §1
# Glc(a1-6)Glc(a1-6)Glc = target: Glc(a1-6)Glc(a1-6)Glc
# Outline: as §1
# [22] = target: GlcNAc(b1-2)[GlcNAc(b1-4)]Man(a1-3)[GlcNAc(b1-4)][GlcNAc(b1-2)[GlcNAc(b1-6)]Man(a1-6)]Man(b1-4)GlcNAc(b1-4)GlcNAc
# Outline: as §1
# [23] = target: GlcNAc(b1-3)Gal(b1-4)GlcNAc(b1-3)Gal(b1-4)GlcNAc(b1-2)Man(a1-3)[GlcNAc(b1-3)Gal(b1-4)GlcNAc(b1-3)Gal(b1-4)GlcNAc(b1-2)Man(a1-6)]Man(b1-4)GlcNAc(b1-4)[Fuc(a1-6)]GlcNAc
# Outline: as §1
# [24] = target: GlcNAc(b1-3)Gal(b1-4)GlcNAc(b1-6)[Gal(b1-3)]GalNAc
# Outline: as §1
# GlcNAc(b1-3)Man = target: GlcNAc(b1-3)Man
# Outline: as §1
# [25] = target: GlcNAc(b1-4)[GlcNAc(b1-6)]GalNAc
# Outline: as §1
# Kdn(a2-3)Gal(b1-4)Glc = target: Kdn(a2-3)Gal(b1-4)Glc
# Outline: as §1
# [26] = target: Man(a1-2)Man(a1-3)[Man(a1-2)Man(a1-6)]Man
# Outline: as §1
# Man(a1-3)[Man(a1-6)]Man = target: Man(a1-3)[Man(a1-6)]Man
# Outline: as §1
# [27] = target: Neu5Ac(a2-3)Gal(b1-3)GlcNAc(b1-3)GalNAc
# Outline: as §1
# [28] = target: Neu5Ac(a2-6)Gal(b1-4)GlcNAc(b1-2)Man(a1-3)Man(b1-4)GlcNAc(b1-4)GlcNAc
# Outline: as §1
# [29] = target: Neu5Ac(a2-6)Gal(b1-4)GlcNAc(b1-2)Man(a1-3)[Neu5Ac(a2-6)Gal(b1-4)GlcNAc(b1-2)Man(a1-6)]Man(b1-4)GlcNAc(b1-4)GlcNAc
# Outline: as §1
# [30] = target: Neu5Ac(a2-8)Neu5Ac(a2-3)Gal(b1-3)GalNAc(b1-4)[Neu5Ac(a2-8)Neu5Ac(a2-3)]Gal(b1-4)Glc
# Outline: as §1
# [31] = target: Neu5Ac(a2-8)Neu5Ac(a2-3)[Gal(b1-3)GalNAc(b1-4)]Gal(b1-4)Glc
# Outline: as §1
# Neu5Gc(a2-3)Gal(b1-4)Glc = target: Neu5Gc(a2-3)Gal(b1-4)Glc
# Outline: as §1
binder,measurement,setting,value
B1,glycan array binding signal (z-score),Fuc(a1-2)Gal(b1-3)GlcNAc,-0.466
same,glycan array binding signal (z-score),[1],2.66
same,glycan array binding signal (z-score),[2],-0.608
same,glycan array binding signal (z-score),[3],4.22
same,glycan array binding signal (z-score),[4],3.36
same,glycan array binding signal (z-score),[5],0.051
same,glycan array binding signal (z-score),[6],-0.828
same,glycan array binding signal (z-score),[7],-0.881
same,glycan array binding signal (z-score),[8],3.45
same,glycan array binding signal (z-score),[9],1.51
same,glycan array binding signal (z-score),[10],-0.706
same,glycan array binding signal (z-score),[11],0.056
same,glycan array binding signal (z-score),Gal(a1-3)Gal(b1-4)GlcNAc,-0.724
same,glycan array binding signal (z-score),[12],0.243
same,glycan array binding signal (z-score),Gal(a1-4)Gal(b1-4)Glc,2.7
same,glycan array binding signal (z-score),Gal(b1-3)GalNAc,-0.097
same,glycan array binding signal (z-score),Gal(b1-3)GalNAc(b1-3)Gal,3.02
same,glycan array binding signal (z-score),[13],-1.06
same,glycan array binding signal (z-score),[14],-0.157
same,glycan array binding signal (z-score),[15],2.88
same,glycan array binding signal (z-score),[16],0.651
same,glycan array binding signal (z-score),[17],7.5
same,glycan array binding signal (z-score),[18],-0.016
same,glycan array binding signal (z-score),[19],0.798
same,glycan array binding signal (z-score),[20],1.43
same,glycan array binding signal (z-score),Gal3S(b1-4)Glc6S,0.366
same,glycan array binding signal (z-score),GalNAc(a1-3)Gal,-0.979
same,glycan array binding signal (z-score),GalNAc(b1-3)GalNAc,0.839
same,glycan array binding signal (z-score),GalNAc(b1-4)Gal(b1-4)Glc,2.57
same,glycan array binding signal (z-score),[21],3.58
same,glycan array binding signal (z-score),Glc(a1-4)Glc,1.98
same,glycan array binding signal (z-score),Glc(a1-6)Glc(a1-6)Glc,-0.542
same,glycan array binding signal (z-score),[22],0.258
same,glycan array binding signal (z-score),[23],-0.144
same,glycan array binding signal (z-score),[24],0.094
same,glycan array binding signal (z-score),GlcNAc(b1-3)Man,0.127
same,glycan array binding signal (z-score),[25],-0.3
same,glycan array binding signal (z-score),Kdn(a2-3)Gal(b1-4)Glc,0.473
same,glycan array binding signal (z-score),[26],0.462
same,glycan array binding signal (z-score),Man(a1-3)[Man(a1-6)]Man,-0.078
same,glycan array binding signal (z-score),[27],0.474
same,glycan array binding signal (z-score),[28],6.74
same,glycan array binding signal (z-score),[29],-0.5
same,glycan array binding signal (z-score),[30],-0.384
same,glycan array binding signal (z-score),[31],1.47
same,glycan array binding signal (z-score),Neu5Gc(a2-3)Gal(b1-4)Glc,-1.01
